# Reference: the supplement of paper PMC10338343
# ± gives the standard deviation. The full ranking holds about 8,200 sequences; the median of “pre-steady-state target cleavage rate” is about 0.024, and the highest 2% start at about 1.3. This is one part of a sample in which the highest values are shown more often than they occur.
# System: MIWI (PIWIL1) piRISC loaded with L1MC piRNA (30 nt)
# Assay: pre-steady-state target cleavage rate (min^-1); MIWI and MILI are mouse PIWI proteins and EfPiwi is from a freshwater sponge; tags in brackets are library labels; higher = faster piRNA-guided slicing of the target
# Conditions: guide: L1MC piRNA 5'p-UAACUAAAUACUAUGCAAGCUGUAGGUCCU
# Protocol: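 Cleave-'n-Seq: a library of target RNAs (target site embedded in constant flanks, ACAGCATTCCGCGTTAGTGATATCCG... 5' flank; DNA-blocked outside the site) at 0.1 nM was incubated with 1 nM active mouse MILI or MIWI piRISC (synthetic 5'-monophosphorylated piRNA guide) with or without 500 nM mouse GTSF1 at 33 °C for 1 min to 16 h. Uncleaved targets were sequenced and normalised to non-target controls, and the pooled three trials were fitted to a burst-and-steady-state model to give the pre-steady-state cleavage rate (min^-1; k3 is constrained to at most 1e-4). Sequence is the target site only; target names encode pairing extent (gX:gY) and contiguous / 1-mismatch / 2-mismatch / bulge geometry. Fits with R² ≤ 0 are excluded.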
# [1] = auxiliary factor: 500 nM mouse GTSF1
# [2] = auxiliary factor: none (no GTSF1)
sequence,measurement,setting,value
UCCUGGAUGUGCUUGCAUUGUAUUUAGUAA,pre-steady-state target cleavage rate,[1],0.0234 ± 0.0059
same,pre-steady-state target cleavage rate,[2],0.00578 ± 0.0023
UGGACCUACAGCUUGCUUAGUAUUAAGUUA,pre-steady-state target cleavage rate,[1],0.454 ± 0.041
same,pre-steady-state target cleavage rate,[2],0.012 ± 0.0028
UCCUGGAUGACGCUUGCAUAGUAUUUAGUUA,pre-steady-state target cleavage rate,[1],0.911 ± 0.059
same,pre-steady-state target cleavage rate,[2],0.0648 ± 0.0085
UCGACCGUACAGCUUGCAUAGUAUUUAGUUA,pre-steady-state target cleavage rate,[1],1.26 ± 0.046
same,pre-steady-state target cleavage rate,[2],0.0719 ± 0.013
UCCACCUACAGCUCGCAUAGUAUUUAGUUA,pre-steady-state target cleavage rate,[1],1.11 ± 0.043
same,pre-steady-state target cleavage rate,[2],0.0579 ± 0.012
AGGACCUACAGCUUGUAUAGUAUUUAGUUA,pre-steady-state target cleavage rate,[1],1.6 ± 0.061
same,pre-steady-state target cleavage rate,[2],0.0803 ± 0.015
UCCACCUACACCUUGCAUAGUAUAUAGUUA,pre-steady-state target cleavage rate,[1],0.543 ± 0.068
same,pre-steady-state target cleavage rate,[2],0.025 ± 0.0054
UGGACCUACAUGCUUGCAUAGUAUUUAGUUA,pre-steady-state target cleavage rate,[1],0.925 ± 0.054
same,pre-steady-state target cleavage rate,[2],0.0601 ± 0.013
UGGACCUACAGGUUGCAUAGUAAUUAGUUA,pre-steady-state target cleavage rate,[1],0.731 ± 0.055
same,pre-steady-state target cleavage rate,[2],0.0177 ± 0.0042
UCCUGCUAACAGCUUGCAUAGUAUUUAGUUA,pre-steady-state target cleavage rate,[1],0.617 ± 0.052
same,pre-steady-state target cleavage rate,[2],0.0487 ± 0.0083
UCGACCUACACUUGCAUAGUAUUUAGUUA,pre-steady-state target cleavage rate,[1],1.09 ± 0.045
same,pre-steady-state target cleavage rate,[2],0.0331 ± 0.0076
AGGACCUCCAGCUUGCAUAGUAUUUAGUUA,pre-steady-state target cleavage rate,[1],1.22 ± 0.048
same,pre-steady-state target cleavage rate,[2],0.0926 ± 0.018
UCGACCUACAGCUUGCAUUAGUAUUUAGUUA,pre-steady-state target cleavage rate,[1],0.264 ± 0.082
UGGACCUACUGCUUGGAUAGUAUUUAGUUA,pre-steady-state target cleavage rate,[1],1.65 ± 0.072
same,pre-steady-state target cleavage rate,[2],0.0542 ± 0.0088
UGCUCCUACAGCUUGCAUAGUAUUUAGAAA,pre-steady-state target cleavage rate,[1],0.429 ± 0.033
same,pre-steady-state target cleavage rate,[2],0.00714 ± 0.0022
UCCUGGAUCUGCAUGCAUAGUAUUUAGUUA,pre-steady-state target cleavage rate,[1],0.204 ± 0.024
same,pre-steady-state target cleavage rate,[2],0.00439 ± 0.002
UCGACCUACAGCUUGAAUAGUAUUUAGUUA,pre-steady-state target cleavage rate,[1],1.48 ± 0.05
same,pre-steady-state target cleavage rate,[2],0.0397 ± 0.0067
UCCUGCUACAGCUUGCAUAGUUAUUUAGUUA,pre-steady-state target cleavage rate,[1],0.073 ± 0.013
same,pre-steady-state target cleavage rate,[2],0.00386 ± 0.0025
UCCUCCUACAGCUUGCAUAGUAAUUAGUAA,pre-steady-state target cleavage rate,[1],0.347 ± 0.039
same,pre-steady-state target cleavage rate,[2],0.0074 ± 0.0022
UCCUGCAACAGCUUGCAAAGUAUUUAGUUA,pre-steady-state target cleavage rate,[1],1.32 ± 0.076
same,pre-steady-state target cleavage rate,[2],0.0463 ± 0.01
UCCUCCUACAGCAUGCAUAGUAUUUAGAAA,pre-steady-state target cleavage rate,[1],0.485 ± 0.066
UCGACCUACAGCUUCGAUAGUAUUUAGUUA,pre-steady-state target cleavage rate,[1],0.911 ± 0.058
same,pre-steady-state target cleavage rate,[2],0.00251 ± 0.0018
UGGACGUACAGCUUGCAUAGUAUUUAGUUA,pre-steady-state target cleavage rate,[1],1.26 ± 0.051
same,pre-steady-state target cleavage rate,[2],0.0691 ± 0.012
UCCUGCUACAGCUUGCGUAGUAUUUAGUUA,pre-steady-state target cleavage rate,[1],0.806 ± 0.044
same,pre-steady-state target cleavage rate,[2],0.0172 ± 0.0034
UCGACCUACAUGCUUGCAUAGUAUUUAGUUA,pre-steady-state target cleavage rate,[1],0.913 ± 0.037
same,pre-steady-state target cleavage rate,[2],0.0554 ± 0.012
UGGACGUAGAGCUUGCAUAGUAUUUAGUUA,pre-steady-state target cleavage rate,[1],1.29 ± 0.083
same,pre-steady-state target cleavage rate,[2],0.043 ± 0.0093
UGGACCUACCGCUUGCAUAGUAUUUAGUUA,pre-steady-state target cleavage rate,[1],1.57 ± 0.11
same,pre-steady-state target cleavage rate,[2],0.0558 ± 0.0098
AGGACGAACAGCUUGCAUAGUAUUUACAAA,pre-steady-state target cleavage rate,[1],0.245 ± 0.037
same,pre-steady-state target cleavage rate,[2],0.00641 ± 0.0027
UGCACCUACAGCUUGCAUAGUAUUUAGUAA,pre-steady-state target cleavage rate,[1],1.17 ± 0.11
same,pre-steady-state target cleavage rate,[2],0.0465 ± 0.0097
UCCUGGUACAGCAUGCAUAGUAUUUAGUAA,pre-steady-state target cleavage rate,[1],0.377 ± 0.04
same,pre-steady-state target cleavage rate,[2],0.00875 ± 0.0024
UCCUGGAUCCAGCUUGCAUAGUAUUUAGUUA,pre-steady-state target cleavage rate,[1],1.31 ± 0.081
same,pre-steady-state target cleavage rate,[2],0.0546 ± 0.016
UCCUGGAACAGCUUGCAUAGUACUUUAGUUA,pre-steady-state target cleavage rate,[1],0.472 ± 0.036
same,pre-steady-state target cleavage rate,[2],0.00827 ± 0.0032
AGGAUCUACAGCUUGCAUAGUAUUUAGUUA,pre-steady-state target cleavage rate,[1],1.7 ± 0.059
same,pre-steady-state target cleavage rate,[2],0.105 ± 0.017
UGGUCCUACAGCUUGCAUAGUAUUUAGUUA,pre-steady-state target cleavage rate,[1],1.16 ± 0.052
same,pre-steady-state target cleavage rate,[2],0.0862 ± 0.015
AGGACCUAACAGCUUGCAUAGUAUUUAGUUA,pre-steady-state target cleavage rate,[1],1.1 ± 0.059
same,pre-steady-state target cleavage rate,[2],0.0788 ± 0.016
AGGACCUACAGCUCGCAUAGUAUUUAGUUA,pre-steady-state target cleavage rate,[1],1.35 ± 0.068
same,pre-steady-state target cleavage rate,[2],0.0694 ± 0.013
AGGACCUACGAGCUUGCAUAGUAUUUAGUUA,pre-steady-state target cleavage rate,[1],0.726 ± 0.086
same,pre-steady-state target cleavage rate,[2],0.0555 ± 0.014
UCCACGUACAGCUUGCUUAGUAUUUAGUUA,pre-steady-state target cleavage rate,[1],1.31 ± 0.058
same,pre-steady-state target cleavage rate,[2],0.0408 ± 0.0091
AGGACCUUCAGCUUGCUUAGUAUUUAGUUA,pre-steady-state target cleavage rate,[1],1.44 ± 0.055
same,pre-steady-state target cleavage rate,[2],0.0546 ± 0.01
UCCUGCGUACAGCUUGCAUAGUAUUUAGUUA,pre-steady-state target cleavage rate,[1],1.33 ± 0.062
same,pre-steady-state target cleavage rate,[2],0.0785 ± 0.016
UCCUGGUACACCUUGCAUAGUUUUUAGUUA,pre-steady-state target cleavage rate,[1],0.0764 ± 0.027
same,pre-steady-state target cleavage rate,[2],0.0132 ± 0.0038
AGGAGGUACAGCUUGCAUAGUAUUUAGUAA,pre-steady-state target cleavage rate,[1],0.803 ± 0.079
same,pre-steady-state target cleavage rate,[2],0.0437 ± 0.0095
AGAACCUACAGCUUGCAUAGUAUUUAGUUA,pre-steady-state target cleavage rate,[1],1.43 ± 0.047
same,pre-steady-state target cleavage rate,[2],0.0851 ± 0.013
UCCUGGAACAGCUUGGAUAGUAAUUAGUUA,pre-steady-state target cleavage rate,[1],0.565 ± 0.055
same,pre-steady-state target cleavage rate,[2],0.0197 ± 0.0059
UCCUGGAUGAGCUUGCAUAGUUUUUUGUUA,pre-steady-state target cleavage rate,[1],0.0806 ± 0.014
same,pre-steady-state target cleavage rate,[2],0.0177 ± 0.0048
UCCUCCUACAGCUUAGCAUAGUAUUUAGUUA,pre-steady-state target cleavage rate,[1],1.31 ± 0.054
same,pre-steady-state target cleavage rate,[2],0.0108 ± 0.0023
UCCUGGAACAGCUUGCAUAGUAUAAACAAA,pre-steady-state target cleavage rate,[1],0.18 ± 0.043
AGGACCUAGAGCUUGCAUAGUAAUUAGUUA,pre-steady-state target cleavage rate,[1],0.747 ± 0.047
same,pre-steady-state target cleavage rate,[2],0.0277 ± 0.0076
UGGACCUACAGCAAGCAUAGUAUUUAGAAA,pre-steady-state target cleavage rate,[1],0.271 ± 0.031
CGGACCUACAGCUUGCAUAGUAUUUAGUUA,pre-steady-state target cleavage rate,[1],0.743 ± 0.028
same,pre-steady-state target cleavage rate,[2],0.06 ± 0.0088
UCCUGGAUCAGCUUGCAUAGUAUUUUGAUA,pre-steady-state target cleavage rate,[1],0.17 ± 0.032
same,pre-steady-state target cleavage rate,[2],0.0123 ± 0.004
UCGACCUACGCUUGCAUAGUAUUUAGUUA,pre-steady-state target cleavage rate,[1],1.45 ± 0.052
same,pre-steady-state target cleavage rate,[2],0.0463 ± 0.0093
UGGACCUACAGCUUGCUUAGUAUUUAGUAA,pre-steady-state target cleavage rate,[1],1.03 ± 0.073
same,pre-steady-state target cleavage rate,[2],0.0335 ± 0.0097
UCCUGGAUCAGCUUGCAAACUAUUUAGUUA,pre-steady-state target cleavage rate,[1],0.0815 ± 0.0098
same,pre-steady-state target cleavage rate,[2],0.00677 ± 0.003
UCCUGGUUCAGCUUGCAUUGUAUUUAGUUA,pre-steady-state target cleavage rate,[1],0.61 ± 0.028
same,pre-steady-state target cleavage rate,[2],0.0343 ± 0.01
AGGACCUACAGCAUGCAUAGUAUUUAGUAA,pre-steady-state target cleavage rate,[1],0.986 ± 0.075
same,pre-steady-state target cleavage rate,[2],0.0556 ± 0.014
UCGACCUACAGCUUGCUUAGUAUAUAGUUA,pre-steady-state target cleavage rate,[1],0.879 ± 0.063
same,pre-steady-state target cleavage rate,[2],0.0168 ± 0.004
UGCACCUACAGCUUGCAUAGUAUUUAGUUA,pre-steady-state target cleavage rate,[1],1.22 ± 0.11
same,pre-steady-state target cleavage rate,[2],0.0865 ± 0.017
UCCACCUAGUCCUUGCAUAGUAUUUAGUAA,pre-steady-state target cleavage rate,[1],0.142 ± 0.021
same,pre-steady-state target cleavage rate,[2],0.00921 ± 0.0015
